Assay results: PMC7862700, “An all-to-all approach to the identification of sequence-specific readers for epigenetic DNA modifications on cytosine”

Assays:
Test in all cases: DAPPL (digital affinity profiling via proximity ligation, sequencing); 10 mM Tris-HCl pH 7.5, 50 mM NaCl, 1 mM DTT, 4% glycerol, room temperature, 30 min; GST-TFs on glutathione beads, 16-mer random dsDNA library, 0.1% formaldehyde crosslink after washing; high values mean tight binding
FLI1 = biological target: T1, FLI1 (Homo sapiens, UniProt Q01543 1-452); settings: protein: recombinant; tags: N-terminal GST; dsDNA, one strand shown
T1 sequence: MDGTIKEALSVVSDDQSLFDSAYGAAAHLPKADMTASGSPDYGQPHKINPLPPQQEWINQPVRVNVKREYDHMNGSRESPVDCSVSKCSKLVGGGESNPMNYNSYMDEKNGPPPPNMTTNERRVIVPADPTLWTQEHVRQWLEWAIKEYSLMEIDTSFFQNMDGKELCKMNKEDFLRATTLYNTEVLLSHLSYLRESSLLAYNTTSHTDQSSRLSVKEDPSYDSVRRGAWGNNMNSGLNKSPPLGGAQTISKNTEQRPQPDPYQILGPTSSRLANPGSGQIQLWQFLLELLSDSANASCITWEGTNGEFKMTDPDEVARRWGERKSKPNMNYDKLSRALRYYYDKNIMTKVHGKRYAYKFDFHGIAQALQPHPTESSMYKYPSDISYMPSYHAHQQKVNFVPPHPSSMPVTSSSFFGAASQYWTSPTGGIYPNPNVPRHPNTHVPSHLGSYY
Procedure, shortened: (§1)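 Binding signal is defined as a hexamer's read frequency for one factor over its frequency for the tag-only sample. To obtain reads, GST-fused human transcription factors were expressed in yeast, captured on glutathione beads, barcoded with DNA and pooled with that sample. Pools met 200 nmole of a 16-mer random double-stranded DNA library in Tris/NaCl/DTT/glycerol buffer for 30 min at room temperature before washing, 0.1% formaldehyde crosslinking, proximity ligation (BsaI/T4 ligase, 1 h, 37 °C), PCR and Illumina NextSeq500 sequencing.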

ELK1 = biological target: T2, ELK1 (Homo sapiens, UniProt P19419 1-428); settings: protein: recombinant; tags: N-terminal GST; dsDNA, one strand shown
T2 sequence: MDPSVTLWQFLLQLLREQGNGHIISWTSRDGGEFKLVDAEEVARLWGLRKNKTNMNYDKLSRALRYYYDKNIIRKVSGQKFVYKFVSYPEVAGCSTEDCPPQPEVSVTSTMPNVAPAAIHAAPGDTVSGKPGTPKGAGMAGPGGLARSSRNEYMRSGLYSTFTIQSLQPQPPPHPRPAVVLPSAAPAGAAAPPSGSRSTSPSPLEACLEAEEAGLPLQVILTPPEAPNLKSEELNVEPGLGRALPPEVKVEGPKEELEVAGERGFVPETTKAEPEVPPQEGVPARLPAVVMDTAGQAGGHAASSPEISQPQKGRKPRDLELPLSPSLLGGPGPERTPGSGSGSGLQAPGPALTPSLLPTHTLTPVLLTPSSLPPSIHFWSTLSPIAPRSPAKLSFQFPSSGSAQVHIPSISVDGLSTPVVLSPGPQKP
Procedure, shortened: as §1

GABPA = biological target: T3, GABPA (Homo sapiens, UniProt Q06546 1-454); settings: protein: recombinant; tags: N-terminal GST; dsDNA, one strand shown
T3 sequence: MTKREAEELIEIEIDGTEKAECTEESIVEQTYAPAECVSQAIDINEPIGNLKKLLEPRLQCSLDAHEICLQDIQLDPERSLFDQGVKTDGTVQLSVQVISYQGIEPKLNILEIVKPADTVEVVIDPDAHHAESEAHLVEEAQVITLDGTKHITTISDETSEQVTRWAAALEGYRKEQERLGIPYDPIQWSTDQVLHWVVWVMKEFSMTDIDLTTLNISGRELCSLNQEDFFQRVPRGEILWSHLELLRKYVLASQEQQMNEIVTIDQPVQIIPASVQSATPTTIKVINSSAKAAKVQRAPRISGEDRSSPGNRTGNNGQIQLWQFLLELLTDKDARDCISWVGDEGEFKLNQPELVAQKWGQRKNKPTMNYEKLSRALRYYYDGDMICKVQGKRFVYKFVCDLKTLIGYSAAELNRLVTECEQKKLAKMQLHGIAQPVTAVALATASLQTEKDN
Procedure, shortened: as §1

ERG = biological target: T4, ERG (Homo sapiens, UniProt P11308 1-479); settings: protein: recombinant; tags: N-terminal GST; dsDNA, one strand shown
T4 sequence: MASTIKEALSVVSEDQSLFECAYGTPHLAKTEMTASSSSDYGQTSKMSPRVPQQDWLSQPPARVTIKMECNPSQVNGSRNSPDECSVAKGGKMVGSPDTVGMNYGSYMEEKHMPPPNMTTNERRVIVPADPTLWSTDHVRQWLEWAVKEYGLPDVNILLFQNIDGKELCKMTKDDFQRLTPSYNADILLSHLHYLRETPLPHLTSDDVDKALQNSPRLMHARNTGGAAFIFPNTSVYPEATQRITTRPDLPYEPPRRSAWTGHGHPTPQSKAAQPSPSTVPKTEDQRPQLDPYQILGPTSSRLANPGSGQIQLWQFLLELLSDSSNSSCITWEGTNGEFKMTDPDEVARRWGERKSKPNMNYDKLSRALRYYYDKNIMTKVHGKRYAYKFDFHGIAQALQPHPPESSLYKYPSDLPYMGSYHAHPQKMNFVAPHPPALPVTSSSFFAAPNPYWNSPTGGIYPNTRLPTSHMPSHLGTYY
Procedure, shortened: as §1

ELF1 = ELF1 (Homo sapiens, UniProt P32519 1-619); settings: protein: recombinant; tags: N-terminal GST; dsDNA, one strand shown
Chain of ELF1 (P32519 whole entry): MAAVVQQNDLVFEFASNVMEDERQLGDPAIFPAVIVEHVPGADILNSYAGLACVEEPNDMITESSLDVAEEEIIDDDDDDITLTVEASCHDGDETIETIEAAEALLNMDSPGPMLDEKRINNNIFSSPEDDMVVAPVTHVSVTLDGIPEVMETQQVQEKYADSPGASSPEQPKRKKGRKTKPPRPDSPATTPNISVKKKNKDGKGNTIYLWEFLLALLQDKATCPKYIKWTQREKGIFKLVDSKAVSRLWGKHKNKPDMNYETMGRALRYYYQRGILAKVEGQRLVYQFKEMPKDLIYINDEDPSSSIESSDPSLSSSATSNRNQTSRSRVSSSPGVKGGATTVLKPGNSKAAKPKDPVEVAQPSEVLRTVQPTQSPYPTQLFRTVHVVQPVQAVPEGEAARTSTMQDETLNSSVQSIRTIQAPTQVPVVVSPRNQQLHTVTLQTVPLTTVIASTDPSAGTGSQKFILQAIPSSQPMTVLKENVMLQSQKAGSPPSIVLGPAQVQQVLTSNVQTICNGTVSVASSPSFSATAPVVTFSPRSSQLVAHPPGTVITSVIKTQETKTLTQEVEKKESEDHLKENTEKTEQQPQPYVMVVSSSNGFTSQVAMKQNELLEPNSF
Procedure, shortened: as §1

EHF = biological target: T5, EHF (Homo sapiens, UniProt Q9NZC4 1-300); settings: protein: recombinant; tags: N-terminal GST; dsDNA, one strand shown
T5 sequence: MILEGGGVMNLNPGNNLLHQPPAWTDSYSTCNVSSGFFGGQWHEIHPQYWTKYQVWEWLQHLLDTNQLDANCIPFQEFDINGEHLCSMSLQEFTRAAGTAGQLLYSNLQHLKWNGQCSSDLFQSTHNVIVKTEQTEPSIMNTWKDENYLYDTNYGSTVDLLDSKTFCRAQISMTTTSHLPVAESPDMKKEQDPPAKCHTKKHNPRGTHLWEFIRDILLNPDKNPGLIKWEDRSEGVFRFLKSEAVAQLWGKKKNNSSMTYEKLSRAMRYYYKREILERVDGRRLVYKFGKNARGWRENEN
Procedure, shortened: as §1

SPI1 = SPI1 (Homo sapiens, UniProt P17947 1-270); settings: protein: recombinant; tags: N-terminal GST; dsDNA, one strand shown
Procedure, shortened: as §1

SPIB = SPIB (Homo sapiens, UniProt Q01892 1-262); settings: protein: recombinant; tags: N-terminal GST; dsDNA, one strand shown
Chain of SPIB (Q01892 whole entry): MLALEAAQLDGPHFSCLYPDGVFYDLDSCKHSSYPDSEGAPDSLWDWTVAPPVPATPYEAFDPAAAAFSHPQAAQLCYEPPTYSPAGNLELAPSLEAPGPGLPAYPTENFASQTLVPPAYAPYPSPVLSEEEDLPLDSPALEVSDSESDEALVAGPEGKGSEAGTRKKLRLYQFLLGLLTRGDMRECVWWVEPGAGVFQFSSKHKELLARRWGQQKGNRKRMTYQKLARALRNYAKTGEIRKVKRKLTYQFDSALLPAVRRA
Procedure, shortened: as §1

ELK3 = biological target: T6, ELK3 (Homo sapiens, UniProt P41970 1-407); settings: protein: recombinant; tags: N-terminal GST; dsDNA, one strand shown
T6 sequence: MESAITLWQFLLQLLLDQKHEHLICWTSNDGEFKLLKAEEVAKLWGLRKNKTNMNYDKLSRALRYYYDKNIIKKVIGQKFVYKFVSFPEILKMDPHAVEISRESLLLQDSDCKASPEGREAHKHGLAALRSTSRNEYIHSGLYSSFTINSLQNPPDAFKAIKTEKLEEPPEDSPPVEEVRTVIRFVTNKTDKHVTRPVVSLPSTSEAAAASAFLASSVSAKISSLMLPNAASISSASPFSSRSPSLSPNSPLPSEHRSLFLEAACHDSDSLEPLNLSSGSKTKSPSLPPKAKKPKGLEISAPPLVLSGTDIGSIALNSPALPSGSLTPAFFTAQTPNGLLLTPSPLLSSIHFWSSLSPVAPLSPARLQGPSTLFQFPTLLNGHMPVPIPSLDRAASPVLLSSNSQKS
Procedure, shortened: as §1

FEV = biological target: T7, FEV (Homo sapiens, UniProt Q99581 1-238); settings: protein: recombinant; tags: N-terminal GST; dsDNA, one strand shown
T7 sequence: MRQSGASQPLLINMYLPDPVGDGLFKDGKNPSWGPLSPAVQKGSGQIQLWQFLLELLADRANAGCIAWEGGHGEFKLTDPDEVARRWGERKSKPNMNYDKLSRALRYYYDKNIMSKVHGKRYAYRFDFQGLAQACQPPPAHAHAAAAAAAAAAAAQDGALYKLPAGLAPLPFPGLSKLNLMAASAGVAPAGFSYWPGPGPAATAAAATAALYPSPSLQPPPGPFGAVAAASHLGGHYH
Procedure, shortened: as §1

ETV5 = ETV5 (Homo sapiens, UniProt P41161 1-510); settings: protein: recombinant; tags: N-terminal GST; dsDNA, one strand shown
Chain of ETV5 (P41161 whole entry): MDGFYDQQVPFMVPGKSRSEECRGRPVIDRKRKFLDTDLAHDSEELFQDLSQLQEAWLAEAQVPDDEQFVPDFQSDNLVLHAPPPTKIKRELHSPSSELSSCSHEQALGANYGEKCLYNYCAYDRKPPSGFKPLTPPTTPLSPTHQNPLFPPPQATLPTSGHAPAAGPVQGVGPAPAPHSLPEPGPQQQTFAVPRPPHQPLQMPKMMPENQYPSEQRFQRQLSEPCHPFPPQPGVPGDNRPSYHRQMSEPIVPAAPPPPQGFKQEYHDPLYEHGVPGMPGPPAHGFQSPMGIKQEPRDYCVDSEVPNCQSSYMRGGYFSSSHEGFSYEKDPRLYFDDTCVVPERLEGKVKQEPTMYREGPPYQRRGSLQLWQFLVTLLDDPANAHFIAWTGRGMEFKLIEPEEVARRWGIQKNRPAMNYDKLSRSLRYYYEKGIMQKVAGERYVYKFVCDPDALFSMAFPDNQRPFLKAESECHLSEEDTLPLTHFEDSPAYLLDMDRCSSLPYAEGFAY
Procedure, shortened: as §1

HSF1 = HSF1 (Homo sapiens, UniProt Q00613 1-529); settings: protein: recombinant; tags: N-terminal GST; chain copies: 3; dsDNA, one strand shown
Chain of HSF1 (Q00613 whole entry): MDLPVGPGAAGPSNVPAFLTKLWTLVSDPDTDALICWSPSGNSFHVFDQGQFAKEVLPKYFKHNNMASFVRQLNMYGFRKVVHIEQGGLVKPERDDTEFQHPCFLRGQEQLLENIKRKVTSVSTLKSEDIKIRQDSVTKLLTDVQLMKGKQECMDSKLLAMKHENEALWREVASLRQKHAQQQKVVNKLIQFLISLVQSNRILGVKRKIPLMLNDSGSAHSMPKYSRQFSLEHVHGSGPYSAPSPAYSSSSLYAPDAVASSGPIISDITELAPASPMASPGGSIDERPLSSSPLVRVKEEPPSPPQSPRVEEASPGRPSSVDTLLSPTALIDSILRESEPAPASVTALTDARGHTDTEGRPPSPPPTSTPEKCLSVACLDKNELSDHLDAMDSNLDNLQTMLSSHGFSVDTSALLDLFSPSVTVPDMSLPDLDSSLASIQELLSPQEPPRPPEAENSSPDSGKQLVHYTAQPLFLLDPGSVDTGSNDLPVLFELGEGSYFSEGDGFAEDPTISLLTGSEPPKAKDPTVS
Procedure, shortened: as §1

SPIC = biological target: T8, SPIC (Homo sapiens, UniProt Q8N5J4 1-248); settings: protein: recombinant; tags: N-terminal GST; dsDNA, one strand shown
T8 sequence: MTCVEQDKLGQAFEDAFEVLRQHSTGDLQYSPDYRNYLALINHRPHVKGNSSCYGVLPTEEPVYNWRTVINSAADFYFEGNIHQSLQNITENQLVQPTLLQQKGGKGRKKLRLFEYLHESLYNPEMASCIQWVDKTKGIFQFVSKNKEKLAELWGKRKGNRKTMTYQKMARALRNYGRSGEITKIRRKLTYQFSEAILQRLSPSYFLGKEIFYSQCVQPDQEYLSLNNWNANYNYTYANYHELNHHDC
Procedure, shortened: as §1

ELF4 = ELF4 (Homo sapiens, UniProt Q99607 1-663); settings: protein: recombinant; tags: N-terminal GST; dsDNA, one strand shown
Chain of ELF4 (Q99607 whole entry): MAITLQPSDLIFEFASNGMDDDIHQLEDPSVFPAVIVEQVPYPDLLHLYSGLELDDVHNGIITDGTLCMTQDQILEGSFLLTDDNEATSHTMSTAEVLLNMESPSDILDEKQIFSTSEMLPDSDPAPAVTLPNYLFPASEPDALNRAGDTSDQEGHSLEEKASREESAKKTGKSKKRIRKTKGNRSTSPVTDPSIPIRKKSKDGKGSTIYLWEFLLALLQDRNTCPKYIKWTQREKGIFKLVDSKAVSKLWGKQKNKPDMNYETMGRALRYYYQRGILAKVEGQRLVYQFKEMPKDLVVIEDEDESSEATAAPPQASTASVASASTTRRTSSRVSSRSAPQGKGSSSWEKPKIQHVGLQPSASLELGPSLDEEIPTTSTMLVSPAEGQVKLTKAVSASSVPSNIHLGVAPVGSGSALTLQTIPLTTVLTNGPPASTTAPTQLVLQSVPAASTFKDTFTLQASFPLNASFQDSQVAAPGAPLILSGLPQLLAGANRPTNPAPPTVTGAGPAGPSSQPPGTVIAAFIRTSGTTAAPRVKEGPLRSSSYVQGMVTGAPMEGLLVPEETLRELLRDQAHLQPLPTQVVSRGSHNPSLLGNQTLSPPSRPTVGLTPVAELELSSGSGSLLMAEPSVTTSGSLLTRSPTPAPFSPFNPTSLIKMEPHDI
Procedure, shortened: as §1

ELK4 = biological target: T9, ELK4 (Homo sapiens, UniProt P28324-2 1-405); settings: protein: recombinant; tags: N-terminal GST; dsDNA, one strand shown
T9 sequence: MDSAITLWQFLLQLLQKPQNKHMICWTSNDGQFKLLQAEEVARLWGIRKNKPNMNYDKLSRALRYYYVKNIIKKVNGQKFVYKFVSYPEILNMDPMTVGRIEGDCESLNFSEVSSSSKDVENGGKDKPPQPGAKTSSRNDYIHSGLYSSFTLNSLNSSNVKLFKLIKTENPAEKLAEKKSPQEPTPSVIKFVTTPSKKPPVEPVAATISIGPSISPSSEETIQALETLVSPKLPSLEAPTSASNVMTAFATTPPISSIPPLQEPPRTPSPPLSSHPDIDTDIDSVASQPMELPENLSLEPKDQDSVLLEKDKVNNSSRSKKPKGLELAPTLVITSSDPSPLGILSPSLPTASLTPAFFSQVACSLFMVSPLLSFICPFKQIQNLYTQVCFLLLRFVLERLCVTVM
Procedure, shortened: as §1

ETV2 = biological target: T10, ETV2 (Homo sapiens, UniProt O00321 1-342); settings: protein: recombinant; tags: N-terminal GST; dsDNA, one strand shown
T10 sequence: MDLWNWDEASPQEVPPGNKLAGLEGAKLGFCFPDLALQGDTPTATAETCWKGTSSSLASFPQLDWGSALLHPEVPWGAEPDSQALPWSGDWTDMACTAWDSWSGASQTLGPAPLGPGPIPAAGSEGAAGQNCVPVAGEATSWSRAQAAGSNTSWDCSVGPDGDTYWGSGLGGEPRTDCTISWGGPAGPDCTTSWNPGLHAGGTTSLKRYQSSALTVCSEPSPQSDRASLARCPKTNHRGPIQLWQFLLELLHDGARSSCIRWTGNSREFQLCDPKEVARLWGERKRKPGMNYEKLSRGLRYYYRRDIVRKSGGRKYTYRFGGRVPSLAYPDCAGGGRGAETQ
Procedure, shortened: as §1

ELF3 = biological target: T11, ELF3 (Homo sapiens, UniProt P78545 1-371); settings: protein: recombinant; tags: N-terminal GST; dsDNA, one strand shown
T11 sequence: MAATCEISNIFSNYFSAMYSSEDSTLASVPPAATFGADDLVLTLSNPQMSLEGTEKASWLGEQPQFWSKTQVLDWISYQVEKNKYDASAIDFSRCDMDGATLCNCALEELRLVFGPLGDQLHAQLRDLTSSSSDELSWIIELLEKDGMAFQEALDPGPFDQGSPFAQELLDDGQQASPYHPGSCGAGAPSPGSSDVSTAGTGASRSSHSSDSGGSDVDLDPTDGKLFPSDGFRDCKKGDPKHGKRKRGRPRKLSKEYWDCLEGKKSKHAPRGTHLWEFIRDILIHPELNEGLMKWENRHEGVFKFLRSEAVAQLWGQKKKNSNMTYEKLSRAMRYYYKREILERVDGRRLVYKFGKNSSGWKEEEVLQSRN
Procedure, shortened: as §1

CRX = CRX (Homo sapiens, UniProt O43186 1-299); settings: protein: recombinant; tags: N-terminal GST; dsDNA, one strand shown
Chain of CRX (O43186 whole entry): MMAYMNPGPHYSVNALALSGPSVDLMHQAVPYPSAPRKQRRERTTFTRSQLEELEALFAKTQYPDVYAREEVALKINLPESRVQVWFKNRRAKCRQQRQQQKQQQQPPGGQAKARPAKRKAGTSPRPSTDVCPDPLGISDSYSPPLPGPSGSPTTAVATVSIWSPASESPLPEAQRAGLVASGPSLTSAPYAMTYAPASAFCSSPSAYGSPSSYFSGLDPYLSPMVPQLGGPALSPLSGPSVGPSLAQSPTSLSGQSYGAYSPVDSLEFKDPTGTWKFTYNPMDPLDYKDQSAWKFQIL
Procedure, shortened: as §1

ETV1 = ETV1 (Homo sapiens, UniProt P50549 1-477); settings: protein: recombinant; tags: N-terminal GST; dsDNA, one strand shown
Chain of ETV1 (P50549 whole entry): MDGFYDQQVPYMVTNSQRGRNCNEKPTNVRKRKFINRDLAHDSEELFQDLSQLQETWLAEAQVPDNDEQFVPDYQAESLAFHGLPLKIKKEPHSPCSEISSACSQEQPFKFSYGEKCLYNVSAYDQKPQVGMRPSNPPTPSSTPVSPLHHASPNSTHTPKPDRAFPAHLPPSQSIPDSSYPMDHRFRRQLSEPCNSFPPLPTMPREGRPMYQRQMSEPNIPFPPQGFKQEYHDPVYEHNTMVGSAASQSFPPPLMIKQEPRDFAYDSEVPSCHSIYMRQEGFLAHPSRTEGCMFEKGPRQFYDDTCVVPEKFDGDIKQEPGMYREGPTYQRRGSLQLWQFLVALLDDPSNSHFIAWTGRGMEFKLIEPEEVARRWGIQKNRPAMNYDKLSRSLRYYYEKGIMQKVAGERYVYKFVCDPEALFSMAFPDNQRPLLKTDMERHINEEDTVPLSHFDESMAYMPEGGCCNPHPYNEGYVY
Procedure, shortened: as §1

Sequence: ATTTCC
- binding signal (FLI1): 3.94 fold enrichment (6-mer frequency, TF over GST control)
- binding signal (ELK1): 3.9 fold enrichment (6-mer frequency, TF over GST control)
- binding signal (GABPA): 3.59 fold enrichment (6-mer frequency, TF over GST control)
- binding signal (ERG): 5.18 fold enrichment (6-mer frequency, TF over GST control)
- binding signal (ELF1): 3.51 fold enrichment (6-mer frequency, TF over GST control)
- binding signal (EHF): 4.16 fold enrichment (6-mer frequency, TF over GST control)
- binding signal (SPI1): 3.71 fold enrichment (6-mer frequency, TF over GST control)
- binding signal (SPIB): 4.18 fold enrichment (6-mer frequency, TF over GST control)
- binding signal (ELK3): 4.09 fold enrichment (6-mer frequency, TF over GST control)
- binding signal (FEV): 6.05 fold enrichment (6-mer frequency, TF over GST control)
- binding signal (ETV5): 4.48 fold enrichment (6-mer frequency, TF over GST control)
- binding signal (HSF1): 1.66 fold enrichment (6-mer frequency, TF over GST control)
- binding signal (SPIC): 4.21 fold enrichment (6-mer frequency, TF over GST control)
- binding signal (ELF4): 3.62 fold enrichment (6-mer frequency, TF over GST control)
- binding signal (ELK4): 3.35 fold enrichment (6-mer frequency, TF over GST control)
- binding signal (ETV2): 4 fold enrichment (6-mer frequency, TF over GST control)
- binding signal (ELF3): 3.48 fold enrichment (6-mer frequency, TF over GST control)
- binding signal (CRX): 1.5 fold enrichment (6-mer frequency, TF over GST control)
- binding signal (ETV1): 4.04 fold enrichment (6-mer frequency, TF over GST control)
